# Results: PubChem BioAssay (EPA / NIEHS)
# Values joined by “and” are separate entries in the source; they are usually repeats but may differ in a detail not shown here. Equal entries are not always repeated. Results filed as inconclusive are left out. Active and inactive are the calls of the source. Rule for the calls: active = hit-call score of the fitted dose curve at least 0.9, where 1 is the maximum; inconclusive = response in the unintended direction; inactive = score below 0.9.
# What was measured:
# [1] = target: human Opioid Receptor Mu (Opiate Mu), OPRM1 (gene 4988) (UniProt P35372); experiment: NVS_GPCR_hOpiate_mu: NovaScreen (NVS) G Protein-Coupled Receptor Assay for human Opioid Receptor Mu (Opiate Mu) (AID 2283290);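 note: hits lower bound tracer signal versus DMSO meaning displacement of the ligand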
# Sequence of human Opioid Receptor Mu (Opiate Mu), OPRM1 (gene 4988) (P35372 whole entry, looked up): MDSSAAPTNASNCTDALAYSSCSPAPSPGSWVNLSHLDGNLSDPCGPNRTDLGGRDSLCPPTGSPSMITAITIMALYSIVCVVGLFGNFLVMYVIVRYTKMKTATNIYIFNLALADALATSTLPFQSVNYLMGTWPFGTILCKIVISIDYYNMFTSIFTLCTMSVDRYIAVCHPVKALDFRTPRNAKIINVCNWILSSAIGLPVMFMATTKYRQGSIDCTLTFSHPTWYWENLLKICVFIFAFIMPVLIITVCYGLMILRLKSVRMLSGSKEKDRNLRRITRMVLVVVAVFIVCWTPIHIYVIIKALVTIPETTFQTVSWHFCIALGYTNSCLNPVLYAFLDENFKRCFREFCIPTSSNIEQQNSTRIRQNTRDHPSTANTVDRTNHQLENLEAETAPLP
# Outline: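 CHO-derived receptor protein, cell-free; radioligand displacement, filtration + scintillation counting, read at 2.5 h. DMSO = negative control/baseline. Primary: 25 uM single conc, duplicate; secondary: concentration series.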
# [2] = target: human Vasopressin 1A Receptor (V1A), AVPR1A (gene 552) (UniProt P37288); experiment: NVS_GPCR_hV1A: NovaScreen (NVS) G Protein-Coupled Receptor Assay for human Vasopressin 1A Receptor (V1A) (AID 2283284)
# Sequence of human Vasopressin 1A Receptor (V1A), AVPR1A (gene 552) (P37288 whole entry, looked up): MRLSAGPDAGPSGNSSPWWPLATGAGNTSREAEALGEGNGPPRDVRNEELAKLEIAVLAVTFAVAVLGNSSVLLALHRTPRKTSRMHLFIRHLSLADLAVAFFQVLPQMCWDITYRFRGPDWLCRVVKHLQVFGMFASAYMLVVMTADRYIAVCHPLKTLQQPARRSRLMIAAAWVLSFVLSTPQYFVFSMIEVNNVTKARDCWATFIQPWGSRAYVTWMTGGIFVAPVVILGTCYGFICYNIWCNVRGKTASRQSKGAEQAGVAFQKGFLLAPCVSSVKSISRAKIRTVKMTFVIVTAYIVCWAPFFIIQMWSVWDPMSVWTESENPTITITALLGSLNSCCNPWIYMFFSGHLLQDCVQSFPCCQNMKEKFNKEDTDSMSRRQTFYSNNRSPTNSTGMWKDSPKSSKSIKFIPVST
# Outline: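 Single-concentration duplicate screen at 25 uM, with concentration-response follow-up (top 50 uM) for actives. The assay measured displacement of a radioligand from human platelet-derived receptor after 1.5 h, detected by filtration and scintillation counting.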
# [3] = test system: 5-hydroxytryptamine receptor 2C (pig); experiment: NVS_GPCR_p5HT2C: NovaScreen (NVS) G Protein-Coupled Receptor Assay for pig Serotonin, 5-Hydroxytryptamine Receptor 2C (5HT2C) (AID 2283288)
# Outline: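 Radioligand displacement on membranes from pig choroid plexus, detected by filter scintillation counting after 1 h. Tested first at a single 25 uM in duplicate, then in concentration-response for actives; DMSO served as baseline.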
# [4] = target: mouse Cholecystokinin, CCK2 Receptor (CCKB), Cckbr (gene 12426) (UniProt P56481); experiment: NVS_GPCR_mCKKBCentral: NovaScreen (NVS) G Protein-Coupled Receptor Assay for mouse Cholecystokinin, CCK2 Receptor (CCKB) (AID 2283293)
# Sequence of mouse Cholecystokinin, CCK2 Receptor (CCKB), Cckbr (gene 12426) (P56481 whole entry, looked up): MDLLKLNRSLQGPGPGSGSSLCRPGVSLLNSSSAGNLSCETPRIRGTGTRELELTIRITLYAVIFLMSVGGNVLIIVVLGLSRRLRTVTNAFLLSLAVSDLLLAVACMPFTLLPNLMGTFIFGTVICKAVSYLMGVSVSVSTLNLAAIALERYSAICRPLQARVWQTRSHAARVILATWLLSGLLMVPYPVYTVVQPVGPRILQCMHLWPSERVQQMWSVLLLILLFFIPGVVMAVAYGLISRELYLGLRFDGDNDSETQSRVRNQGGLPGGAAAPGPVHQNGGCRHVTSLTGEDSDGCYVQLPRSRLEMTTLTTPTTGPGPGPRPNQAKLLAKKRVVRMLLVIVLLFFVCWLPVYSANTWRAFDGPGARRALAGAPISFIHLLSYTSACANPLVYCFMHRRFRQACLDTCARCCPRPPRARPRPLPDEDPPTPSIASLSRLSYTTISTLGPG
# Outline: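 Mouse forebrain membrane preparation incubated 2 h with chemical and radioligand; bound radioactivity counted after filtration. Single-concentration duplicate screen at 25 uM, then concentration series to 50 uM max for hits, DMSO as baseline.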
# [5] = target: rat Serotonin, 5-Hydroxytryptamine Receptor 1 (5HT1), Non-Selective Binding, Htr1a (gene 24473) (UniProt P19327); experiment: NVS_GPCR_r5HT1_NonSelective: NovaScreen (NVS) G Protein-Coupled Receptor Assay for rat Serotonin, 5-Hydroxytryptamine Receptor 1 (5HT1), Non-Selective Binding (AID 2283286)
# Sequence of rat Serotonin, 5-Hydroxytryptamine Receptor 1 (5HT1), Non-Selective Binding, Htr1a (gene 24473) (P19327 whole entry, looked up): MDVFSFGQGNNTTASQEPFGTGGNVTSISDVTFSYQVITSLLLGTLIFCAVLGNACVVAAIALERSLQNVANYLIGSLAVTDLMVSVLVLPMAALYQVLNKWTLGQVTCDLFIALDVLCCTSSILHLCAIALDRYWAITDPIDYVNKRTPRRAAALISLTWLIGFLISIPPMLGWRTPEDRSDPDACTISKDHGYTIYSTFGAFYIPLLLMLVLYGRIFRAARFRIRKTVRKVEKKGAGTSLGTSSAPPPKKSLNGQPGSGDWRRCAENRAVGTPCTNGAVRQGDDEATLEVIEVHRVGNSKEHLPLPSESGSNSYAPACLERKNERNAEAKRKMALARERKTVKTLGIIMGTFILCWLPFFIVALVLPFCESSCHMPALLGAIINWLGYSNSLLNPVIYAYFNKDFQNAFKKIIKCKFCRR
# Outline: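 Binding of a radioligand to rat cortex membranes is read by filtration and scintillation counting after 1 h. Compounds were screened at 25 uM in duplicate. Actives were then titrated to a top of 50 uM. DMSO is the baseline.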
# [6] = target: guinea pig Serotonin, 5-Hydroxytryptamine Receptor 4 (5HT4), HTR4 (gene 100135548) (UniProt O70528); experiment: NVS_GPCR_g5HT4: NovaScreen (NVS) G Protein-Coupled Receptor Assay for guinea pig Serotonin, 5-Hydroxytryptamine Receptor 4 (5HT4) (AID 2283294)
# Sequence of guinea pig Serotonin, 5-Hydroxytryptamine Receptor 4 (5HT4), HTR4 (gene 100135548) (O70528 whole entry, looked up): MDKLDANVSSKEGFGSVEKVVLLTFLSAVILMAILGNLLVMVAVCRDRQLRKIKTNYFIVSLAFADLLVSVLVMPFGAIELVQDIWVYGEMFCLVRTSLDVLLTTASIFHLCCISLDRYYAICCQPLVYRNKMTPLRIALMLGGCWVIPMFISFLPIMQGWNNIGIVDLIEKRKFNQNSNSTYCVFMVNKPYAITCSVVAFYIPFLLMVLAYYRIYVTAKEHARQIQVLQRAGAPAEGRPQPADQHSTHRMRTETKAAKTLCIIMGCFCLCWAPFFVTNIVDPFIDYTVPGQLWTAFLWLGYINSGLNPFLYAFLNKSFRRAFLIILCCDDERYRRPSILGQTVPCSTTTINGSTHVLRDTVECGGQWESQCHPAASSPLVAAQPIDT
# Outline: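 Compounds first screened in duplicate at 25 uM, actives followed up in concentration series. Binding measured as displacement of specific radioligand from guinea pig striatal membranes, 1 h, filter-based scintillation read-out versus DMSO baseline.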
# [7] = target: rat Serotonin, 5-Hydroxytryptamine Receptor (5HT), Non-Selective Binding, Htr1a (gene 24473) (UniProt P19327); experiment: NVS_GPCR_r5HT_NonSelective: NovaScreen (NVS) G Protein-Coupled Receptor Assay for rat Serotonin, 5-Hydroxytryptamine Receptor (5HT), Non-Selective Binding (AID 2283295)
# Sequence of rat Serotonin, 5-Hydroxytryptamine Receptor (5HT), Non-Selective Binding, Htr1a (gene 24473) (P19327 whole entry, looked up): as the sequence (P19327 whole entry, looked up) above
# Outline: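 Rat cortex membrane preparation incubated 1 h with radioligand and test chemical; bound radioactivity counted after filtration. Screening began in duplicate at 25 uM with concentration-series follow-up; fitting relative to DMSO.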
# [8] = target: mouse Cholecystokinin, CCK1 Receptor (CCKA), Cckar (gene 12425) (UniProt O08786); experiment: NVS_GPCR_mCCKAPeripheral: NovaScreen (NVS) G Protein-Coupled Receptor Assay for mouse Cholecystokinin, CCK1 Receptor (CCKA) (AID 2283285)
# Sequence of mouse Cholecystokinin, CCK1 Receptor (CCKA), Cckar (gene 12425) (O08786 whole entry, looked up): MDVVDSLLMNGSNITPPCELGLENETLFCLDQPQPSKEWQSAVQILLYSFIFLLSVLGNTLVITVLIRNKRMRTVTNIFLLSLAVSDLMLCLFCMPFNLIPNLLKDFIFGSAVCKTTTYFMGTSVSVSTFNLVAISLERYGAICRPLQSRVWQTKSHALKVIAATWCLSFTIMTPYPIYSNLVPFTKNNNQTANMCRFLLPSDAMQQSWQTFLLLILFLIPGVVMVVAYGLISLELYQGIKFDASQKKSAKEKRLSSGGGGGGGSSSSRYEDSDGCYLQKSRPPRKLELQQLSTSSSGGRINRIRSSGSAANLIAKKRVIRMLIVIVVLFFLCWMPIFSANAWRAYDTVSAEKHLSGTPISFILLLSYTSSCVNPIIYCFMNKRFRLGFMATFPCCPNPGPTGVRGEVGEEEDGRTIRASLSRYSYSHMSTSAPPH
# Outline: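 Chemicals were first screened in duplicate at 25 uM, with those meeting threshold (e.g., 30% inhibition) retested in singleton concentration series to 50 uM maximum. Binding of radioligand to mouse pancreatic membranes was read after 2 h by filtration and scintillation counting.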
# [9] = test system: rabbit Platelet Activating Factor Receptor (PAF), gene 100354046; experiment: NVS_GPCR_rabPAF: NovaScreen (NVS) G Protein-Coupled Receptor Assay for rabbit Platelet Activating Factor Receptor (PAF) (AID 2283287)
# Outline: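 Rabbit platelet membrane preparation; radioligand displacement read by filter-based scintillation counting 1 h after dosing, loss of signal versus DMSO. Primary screen in duplicate at 25 uM, actives followed up in concentration series.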
# [10] = target: rat Adrenergic, Alpha 1, Non-selective Receptor (Adra1), Adra1a (gene 29412) (UniProt P43140); experiment: NVS_GPCR_rAdra1_NonSelective: NovaScreen (NVS) G Protein-Coupled Receptor Assay for rat Adrenergic, Alpha 1, Non-selective Receptor (Adra1) (AID 2283289)
# Sequence of rat Adrenergic, Alpha 1, Non-selective Receptor (Adra1), Adra1a (gene 29412) (P43140 whole entry, looked up): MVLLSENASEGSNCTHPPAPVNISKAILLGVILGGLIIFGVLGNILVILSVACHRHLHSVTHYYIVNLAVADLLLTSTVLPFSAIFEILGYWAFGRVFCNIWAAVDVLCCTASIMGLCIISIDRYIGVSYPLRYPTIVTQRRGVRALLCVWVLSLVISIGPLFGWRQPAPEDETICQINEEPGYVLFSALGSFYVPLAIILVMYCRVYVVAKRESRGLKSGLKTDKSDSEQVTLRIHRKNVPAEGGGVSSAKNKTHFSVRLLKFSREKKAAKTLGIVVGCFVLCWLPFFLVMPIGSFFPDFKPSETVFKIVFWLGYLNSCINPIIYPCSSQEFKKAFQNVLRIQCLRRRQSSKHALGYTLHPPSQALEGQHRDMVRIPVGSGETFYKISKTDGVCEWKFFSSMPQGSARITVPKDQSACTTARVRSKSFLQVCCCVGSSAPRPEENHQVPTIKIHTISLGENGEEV
# Outline: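 Chemicals first screened in duplicate at 25 uM, then actives tested in concentration series up to 50 uM. Binding measured as displacement of radioligand from rat forebrain membrane receptors, 1 h, filtration with scintillation readout; DMSO baseline.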
smiles,measurement,setting,value
CC(C)(C)c1ccc(O)c(O)c1,AC50,[1],17.4 µM (active)
CCCCC(CC)C(=O)O (stereo not given),outcome,[2],inactive
CCCCCCCCCCCCOS(=O)(=O)O,outcome,[3],inactive
same,AC50,[1],25 µM (active)
CN(C)c1ccc(C(=C2C=CC(=[N+](C)C)C=C2)c2ccccc2)cc1,AC50,[1],6.79 µM (active) and 6.47 µM (active)
CN(Cc1cnc2nc(N)nc(N)c2n1)c1ccc(C(=O)N[C@@H](CCC(=O)O)C(=O)O)cc1,outcome,[3],inactive
same,outcome,[1],inactive
same,outcome,[4],inactive
N=C(N)c1ccc(OCCCCCOc2ccc(C(=N)N)cc2)cc1,AC50,[5],3.44 µM (active)
same,AC50,[3],10.2 µM (active)
same,AC50,[6],2.4 µM (active)
same,AC50,[7],14 µM (active)
O=C(CCCN1CCC(O)(c2ccc(Cl)cc2)CC1)c1ccc(F)cc1,AC50,[8],37.3 µM (active)
same,outcome,[5],inactive
same,AC50,[6],1.75 µM (active)
C=CC(=C)CC/C=C(\C)CCC=C(C)C,outcome,[1],inactive
CCCCCCCCCCCCCCCCCC[N+](C)(C)Cc1ccccc1,AC50,[1],2.17 µM (active)
CS(=O)(=O)c1ccc([C@@H](CC2CCCC2)C(=O)Nc2cnccn2)cc1Cl,outcome,[2],inactive
CCC(C)c1ccccc1O (stereo not given),AC50,[3],11.5 µM (active)
O=C1OC2(c3ccccc31)c1cc(I)c(O)c(I)c1Oc1c2cc(I)c(O)c1I,AC50,[1],0.0269 µM (active)
NC(=NCCCCCCN=C(N)/N=C(\N)Nc1ccc(Cl)cc1)/N=C(\N)Nc1ccc(Cl)cc1,AC50,[1],3.32 µM (active) and 3.04 µM (active)
CCCCc1oc2ccccc2c1C(=O)c1cc(I)c(OCCN(CC)CC)c(I)c1,outcome,[2],inactive
same,AC50,[8],21.6 µM (active)
same,AC50,[9],22.5 µM (active)
same,AC50,[10],24.5 µM (active)
same,AC50,[6],15.7 µM (active)
CN(C)CCOC(c1ccccc1)c1ccccc1,AC50,[5],6.56 µM (active)
same,outcome,[1],inactive
same,outcome,[6],inactive
same,AC50,[7],7.06 µM (active)
